The entries come from a sample that favours hits as a whole.
RGS12 GoLoco inh: qHTS Assay for Inhibitors of RGS12 GoLoco Motif Activity (Red Fluorophore) | Guanine nucleotide-binding protein G(i) subunit alpha-1 (Homo sapiens), P63096 | Gai1:RGS12 GoLoco peptide FP, rhodamine, 10 min | Potency, µM (top dose mostly 61.6 µM), hits mostly inhibitors | actives 0.44% (n = 230,000) | AID 880, 2007; active = well fitted inhibition curve with a large enough effect, not every such curve was filed as active; inactive = no such curve, though single readings can be large or run the other way; note: nearly all actives have a fitted effect of over 30% in size
Target sequence (P63096 whole entry, looked up): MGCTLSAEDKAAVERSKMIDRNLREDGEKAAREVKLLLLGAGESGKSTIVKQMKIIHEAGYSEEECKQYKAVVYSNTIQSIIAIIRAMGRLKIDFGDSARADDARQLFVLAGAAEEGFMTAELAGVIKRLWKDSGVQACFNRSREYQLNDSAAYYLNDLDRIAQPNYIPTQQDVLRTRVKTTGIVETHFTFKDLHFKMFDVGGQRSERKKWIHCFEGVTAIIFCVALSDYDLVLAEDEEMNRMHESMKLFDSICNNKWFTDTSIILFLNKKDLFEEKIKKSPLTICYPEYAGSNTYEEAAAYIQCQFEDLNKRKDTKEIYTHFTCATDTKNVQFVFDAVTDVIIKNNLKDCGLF
TRb-SRC2 inh: qHTS for Inhibitors of the Interaction of Thyroid Hormone Receptor and Steroid Receptor Coregulator 2 | TRbeta-SRC2 peptide binding, fluorescence polarization; receptor liganded with 1 µM T3 | AID 1469, 2008 | Potency, µM (doses to about 106 µM), actives largely listed as inhibitors | Thyroid hormone receptor beta (Homo sapiens), P10828 | actives 0.065% (n = 280,000); note: nearly all actives have a fitted effect of over 50% in size
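A fluorescence polarization screen tested compounds at multiple concentrations against complex formation between 0.6 uM TRb ligand-binding domain and 20 nM Texas Red SRC2 peptide, with 1 uM T3 present; readout after 5 hr.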
ERG-DNA inh: qHTS for Small Molecule Inhibitors of the ERG Ets/DNA interaction; Transcriptional regulator ERG (Homo sapiens), P11308; fluorescence polarization, His-ERG Ets domain / labelled DNA; Potency, µM (titrated, usually from 76.9 µM), hits mostly inhibitors; actives 0.028% (n = 370,000); AID 624246, 2012; active = well fitted inhibition curve with a large enough effect in the polarisation, with a control signal flat; inconclusive = small, poorly fitted or top-dose-only effect, or effect the other way, or a change in a side signal; inactive = no such curve, though single readings can be large or run the other way; the % refers to the polarisation;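 note: polarization taken with two DNA probes labelled with fluorescein and Texas red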
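His-tagged ERG Ets domain (1 uM in the protein solution; 300mM KCl, 50mM Tris-HCl, 1mM EDTA, 1mM DTT, pH 7.5) received compound, then a probe mix of 5 nM fluorescein-DNA and 100nM Texas-615-DNA. Fluorescence polarization was read for both dyes.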
CBFb-RUNX1 inh: qHTS Assay for Compounds Blocking the Interaction Between CBF-beta and RUNX1 for the Treatment of Acute Myeloid Leukemia. Runt-related transcription factor 1 (Homo sapiens) + Core-binding factor subunit beta …. Potency, µM (doses to about 59.8 µM), most hits filed as inhibitors. AID 1477, 2009. AlphaScreen CBFb-His/RUNX1-biotin binding, biochemical. 230,000 tested, under 10 active
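Read-out: AlphaScreen. Format: His-CBF-beta with biotinylated RUNX1 (30 nM each) preincubated 20 min, compound 15 min, Ni-chelate plus streptavidin beads 90 min; room temperature throughout.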
TexasRed fluor: Total Fluorescence Counterscreen for Inhibitors of the Interaction of Thyroid Hormone Receptor and Steroid Receptor Coregulator 2. TRb/SRC2 Texas Red total fluorescence interference. actives 0.29% (n = 280,000). Potency, µM (series often up to 106 µM). AID 1479, 2009; active = well fitted curve in either direction with a large enough effect; inconclusive = small, poorly fitted or top-dose-only effect
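Human TRb ligand-binding domain at 0.6 uM with 20 nM Texas Red SRC2 peptide in Tris buffer containing 1 uM T3 and 5% DMSO, incubated with compound 5 h at ambient temperature. Total fluorescence (555/632 nm) calculated as parallel + 2 × perpendicular.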
Of the large screens only hits and unclear results are named; the others gave an inactive call; ! = not active in a repeat; [ ] = another dose, or the depositor's remark. Unless noted, calls come from the whole dose curve; as a rule, active = well fitted curve in the direction sought with a large enough effect; inconclusive = small, poorly fitted or top-dose-only effect, or another doubt; inactive = no such curve, though single readings can be large; an effect the other way counts as inactive or inconclusive.

CCOc1ccc(NC(=O)N2CCC(CN3CCCCCC3)CC2)cc1	TexasRed fluor 126µM[quencher] (no result: RGS12 GoLoco inh, CBFb-RUNX1 inh)
O=C(Nc1cccc(Br)c1)N1CCC(CN2CCCCC2)CC1	none (no result: RGS12 GoLoco inh, CBFb-RUNX1 inh)
CCc1ccc2occ(CC(=O)Nc3c(C(=O)Nc4ccc(Cl)cc4)oc4ccccc34)c2c1	TexasRed fluor inconclusive (no result: RGS12 GoLoco inh, CBFb-RUNX1 inh)
Cc1cc2ccccc2n1CCNC(=O)C(C)(C)C	ERG-DNA inh 22µM
Cc1nnc(SCC(=O)N(CC(C)C)c2c(N)n(Cc3ccccc3)c(=O)[nH]c2=O)n1N	none (no result: RGS12 GoLoco inh, TRb-SRC2 inh, CBFb-RUNX1 inh, TexasRed fluor)
CCOc1ccc2nc(N3CCCC(C(=O)NCCc4ccc(SC)cc4)C3)sc2c1 (centres undefined)	TexasRed fluor 40µM[quencher] (no result: RGS12 GoLoco inh, CBFb-RUNX1 inh)
Cc1cccc(N2CCN(S(=O)(=O)c3ccc(S(=O)(=O)N4CCCC4)cc3)CC2)c1C	none
Oc1ccc(-c2cnns2)c(O)c1	RGS12 GoLoco inh 1.3µM
O=C(Nc1nc(-c2ccco2)c(-c2ccco2)s1)C1CC(=O)N(c2ccc3c(c2)OCCO3)C1 (centres undefined)	TexasRed fluor 25µM[quencher] (no result: CBFb-RUNX1 inh)
CCCCOCCOCCOC(=O)CCCCC(=O)OCCOCCOCCCC	none (no result: RGS12 GoLoco inh, ERG-DNA inh, CBFb-RUNX1 inh)
O=c1c(O)c(-c2ccc(O)cc2)oc2cc(O)cc(O)c12	none
CCOc1ccc(/C=C/C(=O)N(CC)CC(=O)Nc2ccc3c(c2)OCCO3)cc1OCC	none (no result: RGS12 GoLoco inh, TRb-SRC2 inh, CBFb-RUNX1 inh, TexasRed fluor)
COc1cc(O)c(C(=O)/C=C/c2ccccc2)c(OC)c1	RGS12 GoLoco inh 25µM!
OCCN(CCO)c1nc(N2CCCCC2)c2nc(N(CCO)CCO)nc(N3CCCCC3)c2n1	TRb-SRC2 inh inconclusive, TexasRed fluor 40µM![fluorescent]
CCN1C=C(Cc2ccc(OC)cc2)C2=C(C1)C(c1ccc(OC)cc1)C(C#N)=C(N)O2 (centres undefined)	TRb-SRC2 inh inconclusive, TexasRed fluor 50µM[fluorescent]
Oc1ccc(-c2nc3ccccc3s2)c(O)c1	none
Cc1oc2cc(O)ccc2c(=O)c1-c1nncn1-c1ccccc1	ERG-DNA inh 35µM
CCCC(=O)Nc1ccc2c(c1)nc(CN1CCN(C(=O)OCC)CC1)n2C(C)C	TexasRed fluor 100µM[quencher] (no result: RGS12 GoLoco inh, CBFb-RUNX1 inh)
CC1CCC(NC(=O)C2(C)Cc3ccccc3C(=O)N2Cc2ccc(F)cc2)CC1 (centres undefined)	none (no result: RGS12 GoLoco inh, CBFb-RUNX1 inh)
Cc1ccc(C)c(NC(=O)N2CCC(CN3CCOCC3)CC2)c1	TexasRed fluor inconclusive (no result: RGS12 GoLoco inh, CBFb-RUNX1 inh)
C[C@@H](CCC[C@@H]1SC[C@H]2NC(=O)N[C@H]12)C(=O)O	none (no result: TRb-SRC2 inh, ERG-DNA inh, CBFb-RUNX1 inh, TexasRed fluor)
CC1CCCC(C)N1C(=O)Cn1cc(/C=C2/C(=O)Nc3ccccc32)c2ccccc21 (centres undefined)	RGS12 GoLoco inh 6.3µM, CBFb-RUNX1 inh inconclusive
CC1(C(=O)NC2CCCCC2)Cc2ccccc2C(=O)N1Cc1ccc(F)cc1 (centres undefined)	TexasRed fluor 32µM[quencher] (no result: RGS12 GoLoco inh, CBFb-RUNX1 inh)
CCOc1ccccc1C(=O)N1CC(=O)Nc2ccc(C)cc2C1c1ccccc1 (centres undefined)	none (no result: RGS12 GoLoco inh, CBFb-RUNX1 inh)
CC(=O)Nc1ccc(NC(C)=O)s1	none
C[N+]1(CC(=O)OCCCC2CCCCC2)CCCC1	none
CCOc1ccc2nc(N3CCCC(C(=O)NCCc4ccc(Cl)cc4)C3)sc2c1 (centres undefined)	none (no result: RGS12 GoLoco inh, CBFb-RUNX1 inh)
CC(=O)c1c(C)c([N+](=O)[O-])c(C(C)(C)C)c([N+](=O)[O-])c1C	none (no result: RGS12 GoLoco inh, ERG-DNA inh, CBFb-RUNX1 inh)
COc1nc(-c2ccccc2)ccc1-c1noc(-c2ccco2)n1	RGS12 GoLoco inh 3.5µM
O=C(Nc1cccc(Cl)c1)OCC#CCCl	TRb-SRC2 inh 0.79µM, TexasRed fluor 7.9µM[fluorescent] (no result: RGS12 GoLoco inh, ERG-DNA inh, CBFb-RUNX1 inh)
CCCCOC(=O)[C@@H](C)Oc1ccc(Oc2ccc(C(F)(F)F)cn2)cc1	none (no result: RGS12 GoLoco inh, ERG-DNA inh, CBFb-RUNX1 inh)
Cc1cc(Cl)ccc1OCC(=O)N(Cc1ccco1)Cc1ccco1	none (no result: RGS12 GoLoco inh, CBFb-RUNX1 inh)
CCOC(=O)c1ccccc1C	none (no result: RGS12 GoLoco inh, ERG-DNA inh, CBFb-RUNX1 inh)
CCc1ccc2occ(CC(=O)Nc3c(C(=O)Nc4ccc(C)cc4)oc4ccccc34)c2c1	TexasRed fluor 1122µM[quencher] (no result: RGS12 GoLoco inh, CBFb-RUNX1 inh)
